# According to PubChem BioAssay (NCATS):
# “And” between values parts separate entries of the source, which are not always exact repeats. Identical values can stand only once. Results filed as inconclusive are left out. Where a call stands in place of a potency, no number is given. The source made the active and inactive calls. The call rests on the fitted dose curve; in most records, active means well fitted curve in the direction sought with a large enough effect; inconclusive means small, poorly fitted or top-dose-only effect, or another doubt; inactive means no such curve, though single readings can be large; an effect the other way counts as inactive or inconclusive.
# Assay: qHTS for Inhibitors of Plasmodium falciparum (DD2) proliferation (AID 504314)
# Details: P. falciparum Dd2 in erythrocytes, SYBR Green growth, 72 h; series mostly up to 6.11 µM
# How it was run: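 P. falciparum Dd2 is grown in erythrocytes with test compound for 72 h at 37C under 5% CO2. Growth is scored by SYBR Green I fluorescence after detergent lysis, relative to artemisinin (0.29 uM) and DMSO controls.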
# Potency means the concentration at half of the fitted maximal effect.
row,SMILES,Potency
1,CC(CCN1CCCc2nc(C)c(C)cc21)=NOC[C@@H](C)[C@H](OCc1ccccc1)C(C)C,inactive
2,CCOC(=O)CCN1C(=O)[C@@H]2[C@H]3[C@H](O)[C@H](O)CC(=NO[C@@H]4O[C@H](COC(C)=O)[C@@H](OC(C)=O)[C@H](OC(C)=O)[C@@H]4OC(C)=O)[C@H]3CC[C@H]2C1=O,inactive
3,Cc1ccc(C(=O)OC[C@H]2O[C@H](Cl)C[C@H]2OC(=O)c2ccc(C)cc2)cc1,1690 nM (active)

# Assay: qHTS for Inhibitors of Plasmodium falciparum (GB4) proliferation (AID 504315); further: nearly all actives have a fitted effect of over 50% in size
# Details: P. falciparum GB4 in erythrocytes, SYBR Green DNA, 72 h; series mostly up to 6.7 µM
# How it was run: (§1)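 Parasite growth measured as SYBR Green DNA fluorescence (ex 485, em 535 nm) after overnight lysis following 72 h culture at 37 °C, 0.3% parasitemia, 2.5% hematocrit. Values normalized against DMSO and 0.29 uM artemisinin controls, with plate-stack correction.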
row,SMILES,Potency
1,CCCCc1cc2c(cn1)=C(OC(=O)c1cccs1)C(C)(OC(=O)CC)C(=O)C=2 (stereo not drawn),1690 nM (active)
2,COC(=O)C1=C(C)N(Cc2ccccc2)C(=NCc2cc(OC)c(OC)c(OC)c2)NC1CCc1ccccc1 (stereo not drawn),849 nM (active)
3,CCOC(=O)[C@@]1([C@@H](NC(=O)OC)c2cccc(C)c2)CCCC1=O,inactive
4,CCCCc1cc2c(cn1)C(=O)C(C)(OC(C)=O)C(=O)C2 (stereo not drawn),1690 nM (active)
5,CCCC[C@]12Cc3ccccc3[C@H](O1)c1c(cc(-c3ccccc3)oc1=O)O2,1690 nM (active)
6,COC(=O)C=P(c1ccccc1)(c1ccccc1)c1ccccc1,inactive
7,COC(=O)N[C@@H](C=Cc1ccccc1)C[N+](=O)[O-],inactive
8,CCCCC1=CC2=C(c3ccco3)C(=O)C(C)(OC(=O)c3ccc(OC)cc3)C(=O)C2=CN1CCN1CCOCC1 (stereo not drawn),inactive
9,COc1ccc(-c2nc3c(c4c2C[C@H](c2ccccc2)OC4)CN(C(=O)c2cccnc2)CC3)c(C)c1,inactive
10,CC(=O)OC[C@H]1O[C@H](CCON=C(C)CCN2CCCc3nc(C)c(C)cc32)C=C[C@H]1OC(C)=O,inactive
11,CCCC[C@]12Cc3cc(C#N)ccc3[C@H](O1)c1c(c3cc(F)ccc3oc1=O)O2,inactive
12,O=C1Nc2cccc(Br)c2[C@@]12O[C@H](COc1ccccc1)CC1=CCCC12 (stereo partly drawn),inactive
13,CC(C)(C)Nc1oc(-c2ccccc2)nc1-c1ccc(C(F)(F)F)cc1,inactive
14,CCCCC1=CC2=C(c3ccco3)C(=O)C(C)(OC(=O)c3ccc(OC)cc3)C(=O)C2=CN1C1CCCCC1 (stereo not drawn),inactive
15,COC(=O)CCCC1=CC2=C(c3ccccc3)C(=O)C(C)(OC(=O)C3CCCC3)C(=O)C2=CN1Cc1ccc(OC)cc1 (stereo not drawn),inactive
16,COC(=O)[C@H]1[C@@H](c2ccccc2)NC(=O)N(CCc2cc(OC)c(OC)c(OC)c2)[C@@H]1C,inactive
17,COCOc1cc(OC)ccc1C(=O)C=Cc1ccc([N+](=O)[O-])cc1,1690 nM (active)
18,C[C@@H]1CC[C@H]2C(=O)O[C@@H](COc3ccc(C(C)(C)C)cc3)CN2[C@H]1c1ccc(Br)cc1,inactive
19,CCN(CC)CCCN=C1NC(c2cccc(F)c2)C(C(=O)OC)=C(C)N1Cc1ccccc1 (stereo not drawn),inactive
20,COc1cccc([C@@H]2Oc3ccc(Br)cc3C(=O)[C@@H]2OC(=O)N[C@H]2CCCc3ccccc32)c1,inactive
21,CC1(OC(=O)C2CCCC2)C(=O)C=C2C=C(c3ccsc3)N(c3cccc(C#N)c3)C=C2C1=O (stereo not drawn),inactive
22,COc1cccc2c1[C@H](C=Cc1ccccc1)[C@@H]([C@H](O)CO)OC2,inactive
23,COC(=O)C1=C(C(=O)OC)[C@@H]2N(C)c3ccccc3[C@@]23CCC(=O)N(CC(C)C)C3=N1,inactive
24,C=CCOC(=O)C(C(C)=O)[C@@H](NC(=O)OC)c1ccc2ccccc2c1 (stereo partly drawn),inactive
25,COc1ccc(-c2nc(-c3ccccc3)c(NC(C)C)o2)cc1,1510 nM (active)
26,CCOC(=O)CCN1C(=O)[C@@H]2[C@H]3[C@H](O)[C@H](O)CC(=NO[C@@H]4O[C@H](COC(C)=O)[C@@H](OC(C)=O)[C@H](OC(C)=O)[C@@H]4OC(C)=O)[C@H]3CC[C@H]2C1=O,inactive

# Assay: qHTS for Inhibitors of Plasmodium falciparum (7G8) proliferation (AID 504316); further: nearly all actives have a fitted effect of over 65% in size
# Details: P. falciparum 7G8 in erythrocytes, SYBR Green DNA, 72 h; series mostly up to 6.7 µM
# How it was run: as §1
row,SMILES,Potency
1,CCCCc1cc2c(cn1)=C(OC(=O)c1cccs1)C(C)(OC(=O)CC)C(=O)C=2 (stereo not drawn),1.69 µM (active)
2,COC(=O)C1=C(C)N(Cc2ccccc2)C(=NCc2cc(OC)c(OC)c(OC)c2)NC1CCc1ccccc1 (stereo not drawn),1.51 µM (active)
3,CCOC(=O)[C@@]1([C@@H](NC(=O)OC)c2cccc(C)c2)CCCC1=O,inactive
4,CCCCc1cc2c(cn1)C(=O)C(C)(OC(C)=O)C(=O)C2 (stereo not drawn),2.13 µM (active) and 1.69 µM (active)
5,CCCC[C@]12Cc3ccccc3[C@H](O1)c1c(cc(-c3ccccc3)oc1=O)O2,1.9 µM (active)
6,COC(=O)C=P(c1ccccc1)(c1ccccc1)c1ccccc1,inactive
7,CCCCC1=CC2=C(c3ccco3)C(=O)C(C)(OC(=O)c3ccc(OC)cc3)C(=O)C2=CN1CCN1CCOCC1 (stereo not drawn),inactive
8,CCCC[C@]12Cc3cc(C#N)ccc3[C@H](O1)c1c(c3cc(F)ccc3oc1=O)O2,inactive
9,O=C1Nc2cccc(Br)c2[C@@]12O[C@H](COc1ccccc1)CC1=CCCC12 (stereo partly drawn),inactive
10,CC(C)(C)Nc1oc(-c2ccccc2)nc1-c1ccc(C(F)(F)F)cc1,inactive
11,CCCCC1=CC2=C(c3ccco3)C(=O)C(C)(OC(=O)c3ccc(OC)cc3)C(=O)C2=CN1C1CCCCC1 (stereo not drawn),inactive
12,COC(=O)CCCC1=CC2=C(c3ccccc3)C(=O)C(C)(OC(=O)C3CCCC3)C(=O)C2=CN1Cc1ccc(OC)cc1 (stereo not drawn),inactive
13,COc1cccc([C@@H]2Oc3ccc(Br)cc3C(=O)[C@@H]2OC(=O)N[C@H]2CCCc3ccccc32)c1,inactive
14,CC1(OC(=O)C2CCCC2)C(=O)C=C2C=C(c3ccsc3)N(c3cccc(C#N)c3)C=C2C1=O (stereo not drawn),inactive
15,COc1cccc2c1[C@H](C=Cc1ccccc1)[C@@H]([C@H](O)CO)OC2,inactive
16,COC(=O)C1=C(C(=O)OC)[C@@H]2N(C)c3ccccc3[C@@]23CCC(=O)N(CC(C)C)C3=N1,inactive
17,C=CCOC(=O)C(C(C)=O)[C@@H](NC(=O)OC)c1ccc2ccccc2c1 (stereo partly drawn),inactive
18,COc1ccc(-c2nc(-c3ccccc3)c(NC(C)C)o2)cc1,1.51 µM (active)
19,CCOC(=O)CCN1C(=O)[C@@H]2[C@H]3[C@H](O)[C@H](O)CC(=NO[C@@H]4O[C@H](COC(C)=O)[C@@H](OC(C)=O)[C@H](OC(C)=O)[C@@H]4OC(C)=O)[C@H]3CC[C@H]2C1=O,inactive
